Hits are enriched below; roughly 4.8% of the tested compounds scored in any of these assays.
SMARCA2 activ: SMARCA2 (BRM) function activators, primary screen, cell-based, luminescence, high throughput; 370,000 compounds, 1% hits; MG213 cells, MMTV-luciferase reporter, dexamethasone, overnight; activation, % at 9.1 µM; AID 652017, 2013; in the data active = activation above about 7.8%;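 note: 0% = vehicle wells and 100% = reference activator wells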
hcDAF-12 act: H. contortus DAF-12 nuclear receptor activators, primary screen, cell-based, luminescence, HEK293, lit1-tk-luc reporter | 370,000 compounds, 1.4% hits | activation, % at 6.8 µM | HEK293 hcDAF-12 lit1-tk-luc reporter; 0% DMSO, 100% Δ7-dafachronic acid | AID 652067, 2013;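 active = activation above the mean of all tested compounds plus 3 SD, cut at about 5.5% in these data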;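 note: 100% = response to 3 µM Δ7-dafachronic acid high control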
ssDAF-12 act: S. stercoralis DAF-12 nuclear receptor activators, primary screen, cell-based, luminescence, HEK293, GRIP1 co-expression, lit1-tk-luc; AID 652126, 2013; 370,000 compounds, 1% hits; HEK293 ssDAF-12/GRIP1 lit1-tk-luc reporter; % of 3 µM dafachronic acid response; Nuclear hormone receptor DAF-12 (Strongyloides stercoralis); activation, % at 6.8 µM;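 active = activation above the mean over all tested compounds plus 3 SD, cut at about 0.9% in these data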;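 note: 0% = DMSO-only wells and 100% = 3 µM delta7-dafachronic acid wells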
DAX1 inh-1: DAX1 (NR0B1) inhibitors on StAR promoter, primary screen, cell-based, luminescence, SF-1 (NR5A1), full-length DAX-1; HEK293T StAR-luciferase reporter, SF-1/DAX-1 repression relief; inhibition, % at 6.8 µM; 370,000 compounds, 1.1% hits; AID 652010, 2013;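 active = inhibition above the mean over all tested compounds plus 3 SD, cut at about 3.6% in these data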;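 note: 0% = DAX-1 cells with DMSO and 100% = cells lacking DAX-1 with DMSO; higher inhibition means more luminescence from relief of DAX-1 repression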
DAX1 inh-2: DAX1 (NR0B1) inhibitors, primary screen, cell-based, HEK293, Gal4-DAX1, luciferase luminescence | AID 504766, 2011 | 340,000 compounds, 0.99% hits | inhibition, % at 6.75 µM | Nuclear receptor subfamily 0 group B member 1 (Homo sapiens), P51843 | HEK293 Gal4-DAX1 luciferase reporter;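 active = inhibition above the mean over all tested compounds plus 3 SD, cut at about 4.2% in these data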;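 note: 0% = DAX1-transfected cells with DMSO and 100% = empty-vector control cells with DMSO; inhibition shows as a rise in luminescence from relieved DAX1 repression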
hgDAF-12 ag: H. glycines DAF-12 receptor agonists, primary screen, cell-based, luminescence, HEK293, GAL4 fusion, UAS-luciferase; Nuclear hormone receptor DAF-12 (Heterodera glycines), GAL4 fusion; activation, % at 6.8 µM; 370,000 compounds, 1.8% hits; HEK293 GAL4-hgDAF12 UAS-luciferase reporter, agonist luminescence; normalized to butyrate control; AID 687014, 2013;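 active = activation above a cutoff set at the mean of all screened compounds plus 3 SD, cut at about 10% in these data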;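 note: 0% = DMSO wells and 100% = sodium butyrate wells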
DAX1 inh confirm: DAX1 (NR0B1) inhibitors relieving SF-1 repression, confirmation, cell-based, luminescence, HEK293T, full-length DAX-1, SF-1 activated StAR promoter; shares compounds with DAX1 inh-1; HEK293T StAR-promoter luciferase reporter, SF-1/DAX-1 repression; inhibition, % at 6.8 µM; 2,400 compounds, 87% hits; AID 652134, 2013;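 active = inhibition above the average of every tested compound plus 3 SD, cut at about 3.8% in these data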;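 note: 0% = DAX-1 cells with DMSO and 100% = no DAX-1 control cells with DMSO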
Target sequence (P51843 whole entry, looked up): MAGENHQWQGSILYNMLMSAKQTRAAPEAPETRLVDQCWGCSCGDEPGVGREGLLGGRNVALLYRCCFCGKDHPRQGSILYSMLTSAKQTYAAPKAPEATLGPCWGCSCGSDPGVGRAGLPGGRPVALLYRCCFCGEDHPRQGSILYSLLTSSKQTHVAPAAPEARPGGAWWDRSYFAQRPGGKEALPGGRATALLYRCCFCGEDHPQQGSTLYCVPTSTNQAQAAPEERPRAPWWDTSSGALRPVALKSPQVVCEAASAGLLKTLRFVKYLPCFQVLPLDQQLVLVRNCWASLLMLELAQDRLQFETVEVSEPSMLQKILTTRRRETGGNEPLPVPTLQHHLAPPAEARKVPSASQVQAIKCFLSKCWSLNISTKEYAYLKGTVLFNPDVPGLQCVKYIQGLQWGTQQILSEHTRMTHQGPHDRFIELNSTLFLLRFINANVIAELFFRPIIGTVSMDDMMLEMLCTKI
SF1 mutant ctr: StAR reporter signal changes without DAX1, counter-screen for DAX1 inhibitor project, cell-based, luminescence, AF-2 mutant SF-1, transactivation; shares compounds with DAX1 inh-1; HEK293 StAR-luciferase, SF-1 AF2 mutant; 2,400 compounds, 78% hits; inhibition, % at 6.8 µM;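 active = inhibition above the mean of all tested compounds plus 3 SD, cut at about 3% in these data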;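 note: 0% = DAX-1 transfected cells with DMSO and 100% = cells without DAX-1 with DMSO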
Starred values were filed as active, the others as inactive; nt = not tested or not shown.

SMILES	SMARCA2 activ	hcDAF-12 act	ssDAF-12 act	DAX1 inh-1	DAX1 inh-2	hgDAF-12 ag	DAX1 inh confirm	SF1 mutant ctr
O=C(NNC1CC(=O)N(c2ccc(Cl)cc2)C1=O)c1ccccn1 (configuration not stated)	6	3	0.9*	1	-1	10	nt	nt
CCc1ccc(NC(=O)N2CCCCCC2)cc1	4	4	0	5.2*	4	4	9.8*	7.0*
CC(C)c1c(O)nc(SCCN(C)C)[nH]c1=O	0	1	-1	0	0	0	nt	nt
Cc1ccc(NC(=O)C2CCN(C(=O)c3cccs3)CC2)c(C)c1	-1	-2	-2	0	0	-1	nt	nt
C=C(c1ccc2nc(NC(=O)OC)[nH]c2c1)c1cccs1	5	2	0	7.7*	0	5	37*	-8
O=C(CSc1nnc(NC(=O)c2ccccc2F)s1)NCc1ccc(F)cc1	2	4	0	6.8*	2	7	9.2*	3.7*
O=C(Nc1cccc([N+](=O)[O-])c1)c1ccncc1	-4	-2	-1	0	0	-2	nt	nt
CCC(=O)C1CCCN(C(=O)CCc2nnc(-c3ccc(C(C)=O)s3)o2)C1 (configuration not stated)	4	6.0*	0	5.3*	2	9	6.8*	4.8*
O=C(c1ccc2nc(Cc3cccc(Cl)c3)oc2c1)N1CCC(O)CC1	-1	0	-1	0	0	0	nt	nt
COc1cc(/C=C/C(=O)O)ccc1S(=O)(=O)N1CCCc2ccccc21	0	1	-1	-1	0	0	nt	nt
Cc1ccc2oc(C(=O)NCCCN3CCOCC3)c(C)c2c1	5	5	0	6.6*	3	11*	8.9*	7.6*
Cc1ccc(/C=N\NC(=O)c2ccc3c(c2)OCO3)o1	2	5	0	5.2*	1	5	4	2.9*
Cc1ccc(NC(=O)CCCNC(=O)c2ccc(Cl)cc2)c(O)c1	1	6.4*	1	5.3*	0	8	4.1*	3.7*
COc1cc2oc(=O)cc(C)c2c(OC)c1OC	1	0	-2	0	-1	-2	nt	nt
O=C(c1ccc2c(c1)OCO2)N1CCCc2ccccc21	2	1	0	0	1	1	nt	nt
COc1ccc(-c2ccc(SCC(=O)N3CCOCC3)nn2)cc1	-1	0	-1	1	1	4	nt	nt
C(=N\Nc1ccccn1)/c1ccc(N2CCOCC2)cc1	3	3	-1	5.0*	0	11*	8.8*	7.0*
COc1ccc2nc(C)cc(Sc3nc4ccccc4s3)c2c1	-5	-5	-2	-2	-4	-7	nt	nt
Cc1cccc(S(=O)(=O)N(C)C[C@@H]2OCc3cnnn3CCCC(=O)N([C@H](C)CO)C[C@H]2C)c1	-3	-1	-1	0	0	-2	nt	nt
Cc1cnc(NC(=O)CCCNC(=O)c2ccc(Cl)cc2)s1	2	4	0	5.5*	2	5	3	3.2*
COc1ccc(/C=N/Nc2nncc3ccccc23)cc1	8.5*	11*	1.9*	6.4*	-2	17*	14*	2
O=C(c1cc(-c2ccc(Cl)cc2Cl)on1)N1CCOCC1	1	4	0	6.1*	-3	6	7.9*	2
O=C(COc1ccc(Br)cc1Cl)NC(=S)Nc1ccccn1	-1	5	0	4.8*	5.2*	3	16*	3.0*
CCC(C)c1ccc(S(=O)(=O)N2CCN(C(=O)CN3C(=O)NC(C)(C4CC4)C3=O)CC2)cc1 (configuration not stated)	0	0	-1	1	1	-2	nt	nt
O=c1[nH]c(COc2ccccc2)nc2ccccc12	4	-1	-1	0	4	9	nt	nt
SMILES	SMARCA2 activ	hcDAF-12 act	ssDAF-12 act	DAX1 inh-1	DAX1 inh-2	hgDAF-12 ag	DAX1 inh confirm	SF1 mutant ctr
CCn1c(=O)[nH]c2ccccc2c1=O	0	0	-1	1	1	-3	nt	nt
CCOC(=O)c1ccccc1OCc1cc(/C=N/NC(=O)c2ccncc2)ccc1OC	-3	-3	-3	-1	-2	-2	nt	nt
COc1ccc(-c2ccc(NC(=O)c3ccc(Br)o3)cc2)nn1	5	0	0	5.2*	1	4	5.6*	4.2*
CCOc1ccc(S(=O)(=O)N2CCOCC2)cc1NC(=O)CSCC(=O)Nc1cccc(C)c1	-2	-3	-1	0	-1	-3	nt	nt
O=C(/C=C/c1cccs1)c1ccc(N2CCOCC2)cc1	-1	3	0	1	3	11*	nt	nt
COC(=O)[C@]12CCCCC=C1N(CCc1ccc(OC)c(OC)c1)C(=O)[C@H](CC(=O)NCc1cccc3ccccc13)C2	2	-1	-1	4.6*	nt	0	3	6.3*
Cc1cc2oc(=O)cc(COC(=O)c3n[nH]c4ccccc34)c2cc1C	3	2	0	0	1	0	nt	nt
Cc1ccsc1C(=O)NNC(=O)C1C2C=CC(C2)C1C(=O)O (configuration not stated)	9.0*	9.5*	1.1*	5.2*	3	17*	3.8*	2
COCC(=O)Nc1cc(C(=O)NCCc2ccccc2)ccc1Cl	5	5.8*	-1	5.7*	1	8	9.3*	3.3*

High-throughput results from PubChem.
